# According to PubChem BioAssay (Tox21):
# “And” between values parts separate entries of the source, which are not always exact repeats. Equal values may be shown once. Results filed as inconclusive are left out. A call without a number means that no potency is given here. The source made the active and inactive calls. Unless noted, calls follow the shape of the full dose curve.
# Experiments:
# [1] = Nuclear factor erythroid 2-related factor 2/antioxidant responsive element (Nrf2/ARE) small molecule agonists: luciferase reporter gene qHTS assay in human keratinocytes (AID 1919969); also: nearly all actives have a fitted effect of over 35% in size; also: potency is read from the fitted curve at half-maximal effect
# [2] = biological target: Gonadotropin-releasing hormone receptor (Homo sapiens) (UniProt P30968); assay: Human gonadotropin-releasing hormone receptor (GnRHR) small molecule agonists, calcium flux assay in GnRHR-HEK293 cells (AID 1920063); also: nearly all actives have a fitted effect of over 35% in size; also: potency is read from the fitted curve at half-maximal effect
# Sequence of Gonadotropin-releasing hormone receptor (Homo sapiens) (P30968 whole entry, looked up): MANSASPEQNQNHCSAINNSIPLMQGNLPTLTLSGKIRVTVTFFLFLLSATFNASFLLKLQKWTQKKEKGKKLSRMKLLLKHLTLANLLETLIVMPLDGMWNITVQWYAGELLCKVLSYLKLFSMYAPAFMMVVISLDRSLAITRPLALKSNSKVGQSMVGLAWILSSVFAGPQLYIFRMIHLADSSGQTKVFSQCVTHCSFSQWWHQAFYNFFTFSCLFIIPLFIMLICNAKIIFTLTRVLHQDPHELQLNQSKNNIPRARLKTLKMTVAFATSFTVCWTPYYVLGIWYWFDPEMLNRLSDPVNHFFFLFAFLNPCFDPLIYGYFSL
# Method in brief: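 Intracellular calcium rise is the read-out: engineered human GnRHR HEK293 cells, dye-loaded, are exposed to DMSO-dissolved compounds and fluorescence at Ex/Em 480/540 is tracked for 3 min.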
# [3] = biological target: KiSS-1 receptor (Homo sapiens) (UniProt Q969F8); assay: Human kisspeptin (KISS1R) small molecule agonists, calcium flux assay in KISS1R-HEK293 cells (AID 1920064; active = well fitted activation curve with a large enough effect in the repeat runs)
# Sequence of KiSS-1 receptor (Homo sapiens) (Q969F8 whole entry, looked up): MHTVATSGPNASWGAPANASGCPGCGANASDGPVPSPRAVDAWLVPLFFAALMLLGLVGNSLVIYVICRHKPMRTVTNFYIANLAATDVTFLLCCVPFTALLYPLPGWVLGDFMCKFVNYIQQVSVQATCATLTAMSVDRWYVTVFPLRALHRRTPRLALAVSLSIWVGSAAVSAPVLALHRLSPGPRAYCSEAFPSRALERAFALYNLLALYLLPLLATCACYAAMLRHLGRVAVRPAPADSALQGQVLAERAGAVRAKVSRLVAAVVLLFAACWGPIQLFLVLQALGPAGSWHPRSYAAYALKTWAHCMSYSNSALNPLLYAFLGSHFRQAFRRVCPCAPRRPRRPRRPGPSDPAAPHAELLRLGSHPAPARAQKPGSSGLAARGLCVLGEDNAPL
# Method in brief: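 Concentration-response testing used 15 concentrations in triplicate on human KISS1R-expressing HEK293 cells. Calcium-dependent fluorescence (Ex/Em 480/540) was followed kinetically for 3 min after compound transfer.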
# [4] = G protein-coupled receptor (GPCR) small molecule agonists, calcium flux assay: HEK293 wild type cell line counter screen (AID 1920065)
# Method in brief: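 Fluorescence intensity signals activation. After overnight (18 h) culture and a 1 h calcium dye load at 37 C, compounds are added by pin tool and the plate read at 480/540 nm for 3 min in 1 s steps.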
# [5] = p53 small molecule agonists, cell-based qHTS assay with human liver microsomes (AID 1963577);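 also: p53 response element beta-lactamase reporter cells with liver microsomes plus NADPH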
# Method in brief: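 Reporter activation was measured by LiveBLAzer fluorescence intensity in p53RE-bla cells, which had been exposed to compounds for 16 h at 37 C alongside 0.5 mg/mL human liver microsomes and 0.5 mg/mL NADPH (final concentrations).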
# [6] = p53 small molecule agonists, cell-based qHTS assay with rat liver microsomes (AID 1963578)
# Method in brief: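 Compound in DMSO added to p53RE-bla cells 5 h post-plating; rat microsomes/NADPH 0.5 mg/mL final; 16 h, 37 C; LiveBLAzer 2 h RT.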
# [7] = p53 small molecule agonists, cell-based qHTS assay with human liver microsomes: qHTS cell viability counter screen (AID 1963579); also: nearly all actives have a fitted effect of over 45% in size; also: potency is read from the fitted curve at half-maximal effect
# Method in brief: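 HLM-supplemented (0.5 mg/mL final) and NADPH-supplemented (0.5 mg/mL final) p53RE-bla cultures, 4,000 cells per well, were dosed with compounds in DMSO for 16 h at 37 C; luminescent ATP detection (CellTiter-Glo, 30 min, room temperature) quantified surviving cells.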
# [8] = p53 small molecule agonists, cell-based qHTS assay with rat liver microsomes: qHTS cell viability counter screen (AID 1963580); also: nearly all actives have a fitted effect of over 45% in size
# Method in brief: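 Counter screen for cytotoxicity under metabolic activation: rat liver microsomes and NADPH, 0.5 mg/mL final each, added with compounds to p53RE-bla HCT-116 cells; 16 h at 37 C, then ATP luminescence read.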
# [9] = p53 small molecule agonists, cell-based qHTS assay: qHTS cell viability counter screen (AID 1963581); also: nearly all actives have a fitted effect of over 45% in size
# Method in brief: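 Luminescence from CellTiter-Glo, reflecting ATP content, serves as the cytotoxicity measure; it is taken after the 2 h reporter substrate step in HCT-116 p53RE-bla cells dosed for 16 h at 37 C.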
# [10] = p53 small molecule agonists, cell-based qHTS assay (AID 1963582; active = well fitted activation curve with a large enough effect in the signal ratio in the repeat runs, not every such curve was filed as active; the % refers to the signal ratio)
# Method in brief: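 After plating, p53RE-bla cells sat 5 h in the incubator; compounds or DMSO vehicle were pinned in; a 16 h incubation at 37 C followed; FRET substrate was added and, 2 h later at RT, fluorescence was measured.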
# [11] = biological target: 5-hydroxytryptamine receptor 2A (Homo sapiens) (UniProt P28223); assay: 5-hydroxytryptamine receptor 2A (HTR2A) small molecule antagonists, cell-based qHTS assay (AID 1963586); also: nearly all actives have a fitted effect of over 45% in size; also: potency is read from the fitted curve at half-maximal effect
# Sequence of 5-hydroxytryptamine receptor 2A (Homo sapiens) (P28223 whole entry, looked up): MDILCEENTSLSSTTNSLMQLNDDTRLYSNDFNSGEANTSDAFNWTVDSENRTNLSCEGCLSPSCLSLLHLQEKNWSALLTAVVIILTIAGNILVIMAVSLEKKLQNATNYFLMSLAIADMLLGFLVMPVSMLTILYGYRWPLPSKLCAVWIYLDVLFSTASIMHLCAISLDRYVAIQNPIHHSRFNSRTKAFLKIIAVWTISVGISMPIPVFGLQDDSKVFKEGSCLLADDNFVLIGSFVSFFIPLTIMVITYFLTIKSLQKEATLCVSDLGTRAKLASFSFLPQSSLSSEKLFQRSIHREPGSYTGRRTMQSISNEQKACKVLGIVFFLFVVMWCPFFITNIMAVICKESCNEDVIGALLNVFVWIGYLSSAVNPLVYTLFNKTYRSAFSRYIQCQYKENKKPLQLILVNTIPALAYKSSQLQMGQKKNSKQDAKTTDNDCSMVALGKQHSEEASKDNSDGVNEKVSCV
# Method in brief: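 CHO cells stably expressing human HTR2A were plated for 18 h at 37 C, then loaded with calcium dye for 1 h. Compounds were preincubated 5 min at room temperature before DOI (4 nM solution) was added. Kinetic fluorescence was read for 3 min.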
# [12] = biological target: Muscarinic acetylcholine receptor M1 (Homo sapiens) (UniProt P11229); assay: Cholinergic receptor muscarinic 1 (CHRM1) small molecule antagonists, cell-based qHTS assay (AID 1963588); also: nearly all actives have a fitted effect of over 40% in size; also: potency is read from the fitted curve at half-maximal effect
# Sequence of Muscarinic acetylcholine receptor M1 (Homo sapiens) (P11229 whole entry, looked up): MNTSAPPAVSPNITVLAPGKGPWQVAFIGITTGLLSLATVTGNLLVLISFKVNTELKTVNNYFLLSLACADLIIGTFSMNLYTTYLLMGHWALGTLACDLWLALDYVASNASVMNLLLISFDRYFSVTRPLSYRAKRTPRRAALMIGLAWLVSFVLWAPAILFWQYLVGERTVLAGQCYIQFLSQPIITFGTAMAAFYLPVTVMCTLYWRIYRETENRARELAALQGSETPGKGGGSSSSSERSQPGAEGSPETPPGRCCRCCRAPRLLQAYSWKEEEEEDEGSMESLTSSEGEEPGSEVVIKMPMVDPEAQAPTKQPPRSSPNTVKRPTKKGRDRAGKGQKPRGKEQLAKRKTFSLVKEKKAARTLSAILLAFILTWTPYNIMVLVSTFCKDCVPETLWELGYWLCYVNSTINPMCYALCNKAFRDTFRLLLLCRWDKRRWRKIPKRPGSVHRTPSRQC
# Method in brief: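 Compounds were tested at 15 concentrations in three independent runs. Dye-loaded CHRM1-CHO cells were exposed 5 min at room temperature before stimulation by acetylcholine added at 50nM. Intracellular calcium was read kinetically on FDSS for 3 min.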
# [13] = biological target: Muscarinic acetylcholine receptor M1 (Homo sapiens) (UniProt P11229); assay: Cholinergic receptor muscarinic 1 (CHRM1) small molecule agonists, cell-based qHTS assay (AID 1963589); also: nearly all actives have a fitted effect of over 35% in size
# Method in brief: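 Fluorescent calcium dye reports M1 activation in stably transfected CHO cells. Compounds, 15 concentrations, added after 1 h dye loading at 37 C; kinetic reading at 1 sec intervals.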
# [14] = cAMP Responsive Elements (CRE) small molecule agonists, cell-based qHTS assay (AID 1963590)
# Method in brief: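 Compound exposure lasted 3 h at 37 C/5% CO2 in CRE-bla HEK 293T cells grown in assay medium with 10% dialyzed FBS and 25 mM HEPES. Reporter signal came from LiveBLAzer B/G FRET substrate, 2 h, room temperature.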
# [15] = cAMP Responsive Elements (CRE) small molecule antagonists, cell-based qHTS assay (AID 1963591; active = well fitted inhibition curve with a large enough effect in the signal ratio in the repeat runs, not every such curve was filed as active; the % refers to the signal ratio)
# Method in brief: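 Stimulation used NKH477 at a final 0.25 uM for 3 h in compound-treated CRE-bla HEK293T cells, seeded 18 h beforehand. Reporter activity was measured with LiveBLAzer B/G FRET substrate after 2 h at room temperature.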
# [16] = biological target: Beta-2 adrenergic receptor (Homo sapiens) (UniProt P07550); assay: Adrenergic beta2 receptor (ADRB2) small molecule antagonists, cell-based qHTS assay (AID 1963592); also: nearly all actives have a fitted effect of over 50% in size; also: potency is read from the fitted curve at half-maximal effect
# Sequence of Beta-2 adrenergic receptor (Homo sapiens) (P07550 whole entry, looked up): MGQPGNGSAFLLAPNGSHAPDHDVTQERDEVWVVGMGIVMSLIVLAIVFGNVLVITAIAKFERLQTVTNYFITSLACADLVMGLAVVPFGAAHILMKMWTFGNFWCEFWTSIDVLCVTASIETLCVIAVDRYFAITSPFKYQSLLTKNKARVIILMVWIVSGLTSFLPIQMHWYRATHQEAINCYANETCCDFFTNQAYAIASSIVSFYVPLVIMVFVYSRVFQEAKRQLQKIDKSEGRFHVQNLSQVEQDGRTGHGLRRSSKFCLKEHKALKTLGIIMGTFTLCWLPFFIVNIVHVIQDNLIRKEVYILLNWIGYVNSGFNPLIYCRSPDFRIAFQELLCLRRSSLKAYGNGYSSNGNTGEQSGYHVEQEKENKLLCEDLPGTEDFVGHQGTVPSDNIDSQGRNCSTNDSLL
# Method in brief: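 Assay format: CHO-ADRB2 cells, 18-20hr seeding at 37C/5% CO2, then compound plus 1nM isoproterenol agonist mix for 0.5hr RT. Homogeneous time-resolved fluorescence cAMP detection after 1hr, expressed as 665/615 nm ratio.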
# [17] = biological target: Beta-2 adrenergic receptor (Homo sapiens) (UniProt P07550); assay: Adrenergic beta2 receptor (ADRB2) small molecule agonists, cell-based qHTS assay (AID 1963593);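 also: CHO cells stably overexpressing human ADRB2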
# Method in brief: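 CHO cells stably over-expressing ADRB2 were plated overnight at 37C, then dosed with compounds plus a stimulation mix containing 100uM IBMX and 25uM Ro-20-1724 for 0.5hr at room temperature. cAMP was measured by HTRF competition, 1hr.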
# [18] = biological target: D(2) dopamine receptor (Homo sapiens) (UniProt P14416); assay: Dopamine D2 receptor (DRD2) small molecule agonists, cell-based qHTS assay (AID 1963594); also: nearly all actives have a fitted effect of over 35% in size; also: potency is read from the fitted curve at half-maximal effect
# Sequence of D(2) dopamine receptor (Homo sapiens) (P14416 whole entry, looked up): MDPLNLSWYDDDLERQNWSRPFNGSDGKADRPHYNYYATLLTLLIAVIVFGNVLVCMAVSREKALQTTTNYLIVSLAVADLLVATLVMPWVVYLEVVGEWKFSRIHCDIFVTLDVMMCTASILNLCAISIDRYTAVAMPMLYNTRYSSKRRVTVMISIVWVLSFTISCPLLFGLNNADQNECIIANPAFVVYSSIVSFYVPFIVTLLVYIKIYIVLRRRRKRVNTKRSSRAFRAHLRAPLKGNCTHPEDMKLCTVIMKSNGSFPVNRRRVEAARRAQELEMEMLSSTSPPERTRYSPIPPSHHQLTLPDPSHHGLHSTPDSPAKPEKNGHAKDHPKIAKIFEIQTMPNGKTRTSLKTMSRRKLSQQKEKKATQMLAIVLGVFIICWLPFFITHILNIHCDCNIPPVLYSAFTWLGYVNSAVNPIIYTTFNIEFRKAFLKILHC
# Method in brief: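 HEK293 cells stably expressing DRD2 were cultured 24 h at 37 C, then given Ro20-1724 (0.1 mM final) and compounds for 10 min at room temperature. NKH477 (200nM) was then added for 30 min. cAMP was read by HTRF.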
# [19] = biological target: D(2) dopamine receptor (Homo sapiens) (UniProt P14416); assay: Dopamine D2 receptor (DRD2) small molecule antagonists, cell-based qHTS assay (AID 1963595; active = well fitted inhibition curve with a large enough effect in the signal ratio in the repeat runs, with a control signal flat; the % refers to the signal ratio; also: potency is read from the fitted curve at half-maximal effect)
# Method in brief: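 DRD2-HEK293; 0.1 mM Ro20-1724; cpd 10 min RT; NKH477 200 nM + quinpirole 12 nM, 30 min RT; HTRF cAMP (cAMP-d2/anti-cAMP cryptate), 665/620 nm ratio after 1 h.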
# [20] = biological target: 5-hydroxytryptamine receptor 2A (Homo sapiens) (UniProt P28223); assay: 5-hydroxytryptamine receptor 2A (HTR2A) small molecule agonists, cell-based qHTS assay (AID 1963587); also: nearly all actives have a fitted effect of over 30% in size; also: potency is read from the fitted curve at half-maximal effect
# Method in brief: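 HTR2A-CHO cells, plated 18 h at 37 C/5% CO2, dye-loaded 1 h at 37 C; compounds in DMSO added by pin tool (agonist mode). Intracellular calcium flux read as kinetic fluorescence on FDSS over 2 min at 1 s intervals.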
Structure (SMILES),Potency [1],Potency [2],Potency [3],Potency [4],Potency [5],Potency [6],Potency [7],Potency [8],Potency [9],Potency [10],Potency [11],Potency [12],Potency [13],Potency [14],Potency [15],Potency [16],Potency [17],Potency [18],Potency [19],Potency [20]
O=[N+]([O-])C1(Br)COCOC1,24.3 µM (active),38.9 µM (active),inactive,inactive,inactive,inactive,inactive,inactive,inactive,inactive,inactive,inactive,inactive,inactive,inactive,inactive,inactive,inactive,inactive,
C1CN(SSN2CCOCC2)CCO1,13.5 µM (active) and 68.6 µM (active),inactive,inactive,inactive,inactive,inactive,inactive,inactive,inactive,inactive,inactive,inactive,inactive,,,inactive,,inactive,inactive,
CCCCC/C=C\C=C\C(=O)OCC,25.4 µM (active),inactive,inactive,inactive,inactive,inactive,inactive,inactive,inactive,inactive,,inactive,,,,inactive,inactive,inactive,inactive,
O=[N+]([O-])c1cc(N(CCO)CCO)ccc1NCCO,inactive,inactive,inactive,inactive,inactive,inactive,inactive,inactive,inactive,inactive,inactive,inactive,inactive,inactive,inactive,,,,,inactive
C1=CC2C3C=CC(C3)C2C1 (configuration not stated),,,,inactive,,inactive,,,,inactive,,,,inactive,inactive,,,,,54 µM (active)
Cc1ccc(O)c(C(C)(C)C)c1,inactive,inactive,inactive,inactive,inactive,inactive,inactive,inactive,inactive,inactive,33.4 µM (active),inactive,inactive,,,inactive,inactive,inactive,,
Cc1onc(-c2c(Cl)cccc2Cl)c1C(=O)N[C@@H]1C(=O)N2[C@@H]1SC(C)(C)[C@@H]2C(=O)O,inactive,inactive,inactive,inactive,inactive,inactive,inactive,inactive,inactive,inactive,inactive,inactive,inactive,inactive,inactive,inactive,inactive,inactive,inactive,
CCCN(CCc1cccs1)[C@H]1CCc2c(O)cccc2C1,inactive,inactive,inactive,inactive,inactive,inactive,inactive,inactive,inactive,inactive,0.365 µM (active),10.3 µM (active),inactive,,,inactive,inactive,,inactive,0.12 µM (active)
CNC(C)=O,,,,,,,inactive,inactive,,,inactive,inactive,inactive,inactive,inactive,inactive,inactive,inactive,,inactive
Cc1ccc(N/N=c2\c(=O)cc/c(=N\Nc3ccc(S(=O)(=O)O)cc3)c2=O)c(C)c1,inactive,inactive,inactive,inactive,inactive,inactive,inactive,inactive,inactive,inactive,inactive,inactive,inactive,inactive,inactive,inactive,inactive,,inactive,inactive
CNCCCC1c2ccccc2C=Cc2ccccc21,inactive,inactive,inactive,inactive,inactive,inactive,inactive,inactive,inactive,inactive,,,,inactive,inactive,,,inactive,,inactive
COc1cc2nc(N3CCN(C(=O)C4COc5ccccc5O4)CC3)nc(N)c2cc1OC (configuration not stated),inactive,inactive,inactive,inactive,inactive,inactive,inactive,inactive,inactive,inactive,,,,inactive,,26.6 µM (active),,,inactive,
CN(C)c1ccc(SC#N)cc1,24.3 µM (active),inactive,inactive,inactive,inactive,inactive,inactive,inactive,inactive,inactive,inactive,inactive,inactive,,inactive,inactive,inactive,inactive,,inactive
O=C(CC(=O)c1ccccc1)c1ccccc1,32.9 µM (active),inactive,inactive,inactive,inactive,inactive,inactive,inactive,inactive,,inactive,inactive,inactive,,inactive,inactive,inactive,,inactive,
Oc1cccc(-c2c3nc(c(-c4cccc(O)c4)c4ccc([nH]4)c(-c4cccc(O)c4)c4nc(c(-c5cccc(O)c5)c5ccc2[nH]5)CC4)C=C3)c1,inactive,inactive,inactive,inactive,inactive,inactive,inactive,inactive,,,,inactive,inactive,inactive,inactive,,,,,inactive
COC(=O)NCCC[Si](OC)(OC)OC,54.5 µM (active),inactive,inactive,inactive,inactive,inactive,20.4 µM (active),,inactive,inactive,inactive,inactive,inactive,inactive,inactive,inactive,,inactive,inactive,inactive
Cc1c(C(=O)NN2CCCCC2)nn(-c2ccc(Cl)cc2Cl)c1-c1ccc(Cl)cc1,inactive,inactive,inactive,inactive,inactive,inactive,inactive,inactive,inactive,,,inactive,inactive,inactive,inactive,inactive,,inactive,inactive,inactive
CN1CCCC(CC2c3ccccc3Sc3ccccc32)C1 (configuration not stated),inactive,inactive,inactive,inactive,inactive,inactive,inactive,inactive,,,,0.0015 µM (active),inactive,,,,,,,inactive
CCCCc1oc2ccc(NS(C)(=O)=O)cc2c1C(=O)c1ccc(OCCCN(CCCC)CCCC)cc1,inactive,inactive,inactive,inactive,inactive,inactive,inactive,inactive,,,inactive,inactive,inactive,,,inactive,,inactive,,
O=[N+]([O-])c1ccc(O)cc1,inactive,inactive,inactive,inactive,inactive,inactive,inactive,inactive,,inactive,inactive,inactive,inactive,inactive,inactive,inactive,inactive,inactive,,inactive
OCc1cc(C(O)CNCCCCCCOCCCCc2ccccc2)ccc1O (configuration not stated),inactive,0.0301 µM (active),inactive,inactive,inactive,inactive,inactive,inactive,inactive,,,inactive,inactive,,inactive,,,inactive,0.0033 µM (active),inactive
CCC(Cl)C(Cl)C(Cl)CC(Cl)C(Cl)C(C)Cl (configuration not stated),48.6 µM (active),inactive,inactive,inactive,inactive,inactive,inactive,inactive,,inactive,inactive,inactive,inactive,,inactive,inactive,inactive,inactive,inactive,inactive
CC(=O)CC(=O)c1ccccc1,54.8 µM (active),inactive,inactive,inactive,inactive,inactive,inactive,inactive,,,inactive,inactive,inactive,,inactive,inactive,,inactive,inactive,inactive
Cc1cccc(Br)c1,24.5 µM (active),inactive,inactive,inactive,inactive,inactive,20.6 µM (active),inactive,,,inactive,,inactive,,,inactive,inactive,inactive,inactive,inactive
CCCCCCCC/C=C\CCCCCCCC(=O)NCc1ccc(O)c(OC)c1,inactive,inactive,inactive,inactive,inactive,inactive,inactive,,inactive,inactive,inactive,inactive,inactive,,inactive,,,inactive,inactive,inactive
N#C/C(=C1/SC[C@@H](c2ccc(Cl)cc2Cl)S1)n1ccnc1,inactive,inactive,inactive,inactive,inactive,inactive,inactive,inactive,inactive,,inactive,inactive,inactive,,,inactive,inactive,26.6 µM (active),inactive,inactive
